Hits are enriched below; roughly 15% of the tested compounds scored in any of these assays.
VP16 counter = VP16 counterscreen qHTS for inhibitors of ROR gamma transcriptional activity; Potency, µM (titrated, usually from 53.6 µM), for inactives: at the top dose activity, negative = inhibition, hits mostly inhibitors; 310,000 compounds, 3.5% hits; Drosophila S2 Gal4-VP16 UAS-luciferase, luminescence, 20 h;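 also: Gal4-VP16 expression switched on by copper sulfate through the metallothionein promoter; nearly all actives have a fitted effect of over 50% in size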
TDP1 cell noCPT = qHTS for Inhibitors of human tyrosyl-DNA phosphodiesterase 1 (TDP1): qHTS in cells in absence of CPT; DT40 Tdp1-/- hTDP1 cells, no CPT, ATP luminescence, 48 h; Potency, µM (top dose mostly 46.2 µM), for inactives: at the top dose activity change, negative = growth inhibition, usual class: inhibitors; 420,000 compounds, 15% hits; also: nearly all actives have a fitted effect of over 55% in size
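Stably hTDP1-transfected Tdp1-null chicken DT40 cells were treated with library compounds minus camptothecin and grown for at least 48 hr at 37 °C, after which cellular ATP was quantified by luminescence.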
ELG1 repair inh = qHTS screen for small molecules that inhibit ELG1-dependent DNA repair in human embryonic kidney (HEK293T) cells expressing luciferase-tagged ELG1; HEK293T ELG1-luciferase reporter, luminescence, 16 h; DNA damage induced by 5-fluorouridine; 330,000 compounds, 2.3% hits; AID 504467, 2011; Potency, µM (titrated, usually from 46.1 µM), without a hit: top-dose activity change, negative = inhibition, usual class: inhibitors; also: nearly all actives have a fitted effect of over 55% in size
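Reporter activity after DNA damage by 5-fluorouridine is monitored. Compound-treated cells incubate 16 hr at 37 °C, then ONE-Glo is added for 30 min before luminescence reading.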
12-LOX inh = Primary qHTS assay for inhibitors of human arachidonate 12S-lipoxygenase (ALOX12): Round 2. Polyunsaturated fatty acid lipoxygenase ALOX12 (Homo sapiens), P18054. purified 12hLO, xylenol orange hydroperoxide absorbance. Potency, µM (top dose mostly 108 µM), for inactives: at the highest dose activity change, negative = inhibition, actives largely listed as inhibitors. 580,000 compounds, 1.1% hits
Target sequence (P18054 whole entry, looked up): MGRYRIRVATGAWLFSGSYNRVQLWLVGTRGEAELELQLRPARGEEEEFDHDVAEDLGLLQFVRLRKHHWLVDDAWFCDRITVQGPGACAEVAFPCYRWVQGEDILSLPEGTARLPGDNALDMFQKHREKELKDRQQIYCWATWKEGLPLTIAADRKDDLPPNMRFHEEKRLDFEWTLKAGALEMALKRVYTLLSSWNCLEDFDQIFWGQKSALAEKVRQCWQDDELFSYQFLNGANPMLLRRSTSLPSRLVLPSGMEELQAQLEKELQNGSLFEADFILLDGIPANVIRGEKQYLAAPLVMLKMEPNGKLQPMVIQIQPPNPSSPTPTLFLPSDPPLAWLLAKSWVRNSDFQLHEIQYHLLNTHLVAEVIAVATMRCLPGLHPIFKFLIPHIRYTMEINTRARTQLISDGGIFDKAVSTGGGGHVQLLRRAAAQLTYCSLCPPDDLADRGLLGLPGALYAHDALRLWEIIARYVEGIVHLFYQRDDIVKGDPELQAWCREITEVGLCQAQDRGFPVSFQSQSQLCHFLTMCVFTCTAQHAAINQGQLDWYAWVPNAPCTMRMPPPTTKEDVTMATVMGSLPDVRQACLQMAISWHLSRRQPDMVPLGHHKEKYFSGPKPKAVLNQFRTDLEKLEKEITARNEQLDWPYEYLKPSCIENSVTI
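Purified human 12hLO at 150 nM in 25 mM Hepes, 0.01% Triton X-100, pH 7.0, preincubated 15 min at room temperature with compound. Reaction started with 40 uM arachidonic acid, 30 min at room temperature. Hydroperoxide measured by Fe-xylenol orange, 573/405 nm absorbance ratio.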
TDP1 cell CPT = qHTS for Inhibitors of human tyrosyl-DNA phosphodiesterase 1 (TDP1): qHTS in cells in presence of CPT; chicken DT40 Tdp1-/-;hTDP1 cells + 20 nM CPT, ATP luminescence, 48 h; 420,000 compounds, 12% hits; Potency, µM (top dose mostly 46.2 µM), without a hit: at the highest dose activity change, negative = growth inhibition, actives largely listed as inhibitors; also: nearly all actives have a fitted effect of over 55% in size
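Chicken DT40 Tdp1-/- cells complemented with human TDP1, 400 cells/well, exposed to compounds plus 20 nM camptothecin for at least 48 h at 37 C; viability read as ATP content by CellTiter-Glo luminescence.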
RORgamma inh = qHTS for inhibitors of ROR gamma transcriptional activity | Nuclear receptor ROR-gamma (Mus musculus), P51450 | Drosophila S2 Gal4-RORgamma UAS-luciferase reporter, 20 h | Potency, µM (top dose mostly 53.6 µM), inactives show at the highest dose activity change, negative = inhibition, most hits filed as inhibitors | 310,000 compounds, 5.4% hits | AID 2551, 2010; also: nearly all actives have a fitted effect of over 60% in size
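Luminescence from a UAS-regulated Photinus luciferase reporter in stably transfected Drosophila Schneider cells is measured; decreased signal marks ROR gamma inhibition. Fusion expression is induced by 700 uM copper sulfate for 20 hr.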
Active calls of the source: *; ? = inconclusive; nt = not tested or not shown; [ ] = dose if it differs, or a comment. Calls follow the shape of the dose curve; as a rule, active = well fitted curve in the direction sought with a large enough effect; inconclusive = small, poorly fitted or top-dose-only effect, or another doubt; inactive = no such curve, though single readings can be large; an effect the other way counts as inactive or inconclusive. % is scaled to controls: 0 for no effect and ±100 for the full control effect; potency is read from the fitted curve at half-maximal effect.

SMILES	VP16 counter	TDP1 cell noCPT	ELG1 repair inh	12-LOX inh	TDP1 cell CPT	RORgamma inh
COc1ccccc1NC(=O)Cn1nc(-c2ccncc2)nc1SCC(=O)NC1CCCC1	-8%[10 µM]	15µM*	3%	101%	13µM*	0%
Cc1cc(C(=O)N/N=C/c2cccn2C)n[nH]1	0%	1%	?	-15%	-1%	15%
COC(=O)c1cc(NC(=S)NCc2ccc(Cl)cc2)cc(C(=O)OC)c1	?	?	0%	45µM*	16µM*	?
Cc1cc(-c2ccc(N3CCOCC3)cc2)nc2ccccc12	-11%	23µM*	?	?	21µM*	29%
O=C(/C=C/c1ccccc1)NC(NC(=S)Nc1ccc(Cl)cc1)C(Cl)(Cl)Cl (centres undefined)	10µM*	5.2µM*	-16%	?	16µM*	?
COc1cc(/C=C(/C#N)c2ccccn2)ccc1OCc1cccc(C(F)(F)F)c1	nt	nt	nt	6.3µM*	nt	nt
COc1ccc(N2C(=O)CC(Sc3nnnn3-c3ccc(F)cc3)C2=O)cc1 (centres undefined)	-15%[10 µM]	2.9µM*	8%	-1%	1.5µM*	11µM*
CCOC(=O)c1ccc(-n2c(-c3ccco3)nc3ccccc3c2=O)cc1	-7%	18µM*	-29%	0%	12µM*	23%
CCn1cc(CN(C)C(=O)/C=C/c2ccc([N+](=O)[O-])cc2)c(C)n1	0%	15µM*	-9%	-4%	?	38%
Cc1cccc(-c2onc3ccc(C(=O)/C=C/N(C)C)cc23)c1	-10%	18µM*	?	?	?	12%
C[C@H](NC(=O)Cc1cc(F)cc(F)c1)C(=O)N[C@H](C(=O)OC(C)(C)C)c1ccccc1	nt	nt	nt	1%[57.4 µM]	nt	nt
CC(C)(O)CCc1cccc(C(=O)NCCNc2cccnc2)c1	nt	nt	nt	-1%	nt	nt
Cc1cc(C)c(C(O)C(C)Sc2ccc(Cl)cc2)cc1C (centres undefined)	nt	nt	nt	-34%	nt	nt
CC(=O)c1cccc(NC(=O)C2CCCN(S(=O)(=O)c3ccc(F)cc3)C2)c1 (centres undefined)	-14%	?	?	65%	?	13%
Cc1ccc(OCC(=O)Nc2ccc(C(=O)OCc3cc(=O)n4nc(C5CC5)sc4n3)cc2)cc1	nt	?	nt	-15%	-3%	nt
CC(C)N(Cc1cn(C)nc1-c1cccc(Cl)c1)Cc1nccn1C	?	?	9%	-33%	?	7.9µM*
CC(=O)c1cc2c(cc1NC(=O)Cn1c(=O)n(C)c(=O)c3sccc31)OCO2	nt	nt	nt	-38%	nt	nt
CC(=O)Nc1ccc(NC(=O)c2nc(S(=O)(=O)Cc3ccccc3)ncc2Cl)cc1	0.35µM*	0.46µM*	?	0%	0.26µM*	2.2µM*
O=C(Nc1cccc(C(F)(F)F)c1)Nc1nnc([C@H]2C[C@H](O)[C@@H](CO)O2)s1	nt	-24%	nt	1%	?	nt
COCC(=O)N(Cc1nc2sc(C)c(C)c2c(=O)[nH]1)C1CCCCC1	9%	2%	6%	8%	-30%	-15%
O=C(NC1CCCCC1)N1Cc2[nH]cnc2C[C@H]1c1nc(-c2cccc([N+](=O)[O-])c2)no1	nt	nt	nt	6.3µM*	nt	nt
C[C@H](c1ccccc1)N1C[C@@H](COCc2ccccc2)Oc2cc(N3CC[C@H](O)C3)ccc2S1(=O)=O	nt	16µM*	nt	-3%	?	nt
CCCCn1c(SCc2ccccc2C)nc2ccsc2c1=O	nt	?	nt	-10%	?	nt
C=CCOn1c(-n2nc(C)cc2C)nc2ccccc2c1=O	-13%	-29%	-8%	24%	-1%	?
CCCCOc1ccc(C(=O)C(CN2CCOCC2)c2ccccc2)cc1 (centres undefined)	?	15µM*	?	?	13µM*	?
SMILES	VP16 counter	TDP1 cell noCPT	ELG1 repair inh	12-LOX inh	TDP1 cell CPT	RORgamma inh
Cc1cccc(Cn2c(CNS(=O)(=O)c3ccc4c(c3)CCCC4)nc3cccnc32)c1	nt	16µM*	nt	-15%	?	nt
CCc1cc(C(=O)NNC(=S)NC2CCCCC2)cs1	10µM*	-9%	?	?	?	2.2µM*
O=C(COc1ccc(-c2ccccc2)cc1)N/N=C/c1cc(O)ccc1Br	-25%	16µM*	4%	0%	?	19%
Cc1ccc(C(=S)NCS(=O)(=O)c2ccc(C)cc2)cc1	8.9µM*	13µM*	5%	?	13µM*	2.8µM*
CCC(C)C1=NS(=O)(=O)c2cc(NC(=O)C(C)C)ccc2N1c1ccccc1 (centres undefined)	nt	nt	nt	47%	nt	nt
COc1ccc(NC(=S)N(CCc2c(C)[nH]c3ccc(C)cc23)Cc2ccco2)cc1	-15%	?	?	-15%	?	?
O=C(N/N=C/c1cc(Cl)ccc1O)c1ccccc1Br	1.3µM*	6.5µM*	?	-28%	6.5µM*	0.71µM*
CCC(=O)Nc1ccc(Cl)c(NC(=S)NC(=O)c2cc3ccccc3o2)c1	3.5µM*	5%	?	-5%	-3%	?
O=C(Nc1ccc(Cl)c(S(=O)(=O)N2CCOCC2)c1)C1CCCC1	nt	?	0%	4%	-20%	nt
CC(C)(C)NC(=O)CCN(/N=C/c1ccccc1)C1=NS(=O)(=O)c2ccccc21	0%	16µM*	-20%	0%	?	41%
Cc1cccc(CN2CCCN(S(C)(=O)=O)C(c3ccccc3)CC(=O)NCC2)c1 (centres undefined)	nt	nt	nt	11%	nt	nt
CC(NC(=O)CSc1nnc(N2CCOCC2)n1-c1ccccc1)c1cc2ccccc2o1 (centres undefined)	nt	nt	nt	21%	nt	nt
O=C1c2ccccc2CN1C1CCN([S+](=O)([O-])c2cccc(C(F)(F)F)c2)CC1	nt	nt	nt	-1%[6.33 µM]	nt	nt
Cc1c(C(=O)Nc2cccc3cccnc23)cccc1[N+](=O)[O-]	nt	nt	nt	44%	nt	nt

Assay outcomes as filed in PubChem.
